The supplement of paper PMC3342239
Where a name gives a salt, the structure may show the parent alone.

What follows are molecules tested on Saccharomyces cerevisiae (assay: fraction of cells in G1 phase (DNA content, flow cytometry); higher = more cells with unreplicated DNA (G1 delay)). Settings: temperature: 30 C; YPD; JTY2953 pdr5 snq2 (sensitized); drug added to: cultures diluted from stationary phase; 6-7 h.
In short: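 For the G1 fraction, the Dean-Jett-Fox G1 peak area was divided by the sum of the G1 and G2/M areas. S. cerevisiae in YPD at 30°C received library drugs and was fixed 6–7 h later for sensitized JTY2953 (diluted 1∶200 from overnight, final 20 µg/ml), 6 h later for dividing JTY2953, or 4.33 h later for BY4741. Fixed cells were stained with SYTOX Green and 10,000 events recorded by flow cytometry.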
For CC[C@]1(O)C[C@@H]2CN(CCc3c([nH]c4ccccc34)[C@@](C(=O)OC)(c3cc4c(cc3OC)N(C)[C@H]3[C@@](O)(C(N)=O)[C@H](O)[C@]5(CC)C=CCN6CC[C@]43[C@@H]65)C2)C1 [Vindesine] (26.5271 µM), the “fraction of cells in G1 phase” value was 0.478. With CN(C)CCc1c[nH]c2ccc(C[C@H]3COC(=O)N3)cc12 [zolmitriptan] (65.9179 µM) the “fraction of cells in G1 phase” value was 0.474. In the case of CN1CCN(c2c(F)cc3c(=O)c(C(=O)O)cn4c3c2SCC4)CC1 [Rufloxacin] (55.0337 µM), the “fraction of cells in G1 phase” value is reported as 0.466. CC(N)C12CC3CC(CC(C3)C1)C2 (stereo not drawn) [Rimantadine HCl] (111.54 µM) was tested, and the “fraction of cells in G1 phase” value was 0.484. For CC(C)(Oc1ccc(CCNC(=O)c2ccc(Cl)cc2)cc1)C(=O)O [Bezafibrate] (55.2748 µM), the “fraction of cells in G1 phase” value was 0.517. In the case of Nc1c(Br)cc(Br)cc1CN[C@H]1CC[C@H](O)CC1 [Ambroxol] (52.8948 µM), the “fraction of cells in G1 phase” value is reported as 0.529. For NCCCC[C@H](N[C@@H](CCc1ccccc1)C(=O)O)C(=O)N1CCC[C@H]1C(=O)O [Lisinopril] (49.322 µM), the “fraction of cells in G1 phase” value was 0.502. With CC1(C)S[C@@H]2[C@H](NC(=O)[C@H](N)c3ccccc3)C(=O)N2[C@H]1C(=O)O [Ampicillin trihydrate] (57.2391 µM) the “fraction of cells in G1 phase” value was 0.497.
